Experimental data as given in PubChem BioAssay (NCATS).
Several values for one entry are separate records, joined by “and”; a condition that tells them apart may be missing. Identical values can stand only once. Records with an inconclusive call do not appear. Unmarked numbers belong to inactive results. Activity calls are given as the source filed them. Calls come from the whole dose curve; as a rule, active = well fitted curve in the direction sought with a large enough effect; inconclusive = small, poorly fitted or top-dose-only effect, or another doubt; inactive = no such curve, though single readings can be large; an effect the other way counts as inactive or inconclusive.

Key:
HaCat [1] = assay: Cytotoxic Profiling of Annotated Libraries Using Quantitative High-Throughput Screening (AID 1296008); settings: Five cell lines viability, CellTiter-Glo ATP luminescence, 48-72 h; max response: stronger effect = lower value; note: nearly all actives have a fitted effect of over 60% in size; note: potency is the fitted concentration of half-maximal effect
Summary of the method: (§1)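 Cells exposed to compounds for 48 or 72 hr at 37 degrees Celsius. Viability read as ATP-coupled luminescence with CellTiter-Glo after 10 min at room temperature.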

KB-3-1 = assay: as above; settings: Five cell lines viability, CellTiter-Glo ATP luminescence, 48-72 h; max response: stronger effect = lower value
Summary of the method: as §1

NIH3T3 = assay: as above; settings: Five cell lines viability, CellTiter-Glo ATP luminescence, 48-72 h; max response: stronger effect = lower value
Summary of the method: as §1

HACAT [2] = assay: qHTS assay to identify novel small-molecules to repurpose for Merkel cell carcinoma treatment (AID 1296009); settings: MCC and control cell lines, CellTiter-Glo viability, 72 h; at 44.8 µM (top of the series) unless noted; note: nearly all actives have a fitted effect of over 60% in size; note: potency is the fitted concentration of half-maximal effect
Summary of the method: (§2)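 CellTiter-Glo luminescence after 72 hr compound exposure at 37 degree celsius gave cell viability. Libraries NPC and MIPE were run as 8- and 11-point dose responses; RLUs normalized to DMSO (negative) and no-cell (cytotoxicity) controls.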

HEK293T = assay: as above; settings: MCC and control cell lines, CellTiter-Glo viability, 72 h; at 44.8 µM (top of the series) unless noted
Summary of the method: as §2

MCC-13 = assay: as above; settings: MCC and control cell lines, CellTiter-Glo viability, 72 h; series mostly up to 46 µM
Summary of the method: as §2

MCC-26 = assay: as above; settings: MCC and control cell lines, CellTiter-Glo viability, 72 h; series mostly up to 46 µM
Summary of the method: as §2

MKL-1 = assay: as above; settings: MCC and control cell lines, CellTiter-Glo viability, 72 h; series mostly up to 46 µM
Summary of the method: as §2

MKL-2 = assay: as above; settings: MCC and control cell lines, CellTiter-Glo viability, 72 h; series mostly up to 46 µM
Summary of the method: as §2

UISO = assay: as above; settings: MCC and control cell lines, CellTiter-Glo viability, 72 h; series mostly up to 46 µM
Summary of the method: as §2

WaGa = assay: as above; settings: MCC and control cell lines, CellTiter-Glo viability, 72 h; series mostly up to 46 µM
Summary of the method: as §2

C33A = assay: Primary qHTS to identify gynecologic anti-cancer compounds using libraries of approved drugs and bioactive compounds (AID 1345084); settings: Gynecologic cancer cell panel viability, ATPlite luminescence, 48 h; series mostly up to 57.5 µM; note: nearly all actives have a fitted effect of over 55% in size
Summary of the method: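 ATP-based viability (ATPlite), 1,000 cells/well, 16 h pre-incubation, 48 h compound at 37 C, 5% CO2, 15 min RT before read.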

CRL-7250 = normal cell line; assay: Cytotoxic Profiling of Annotated Libraries Using Quantitative High-Throughput Screening (AID 1296008); settings: Five cell lines viability, CellTiter-Glo ATP luminescence, 48-72 h; max response: stronger effect = lower value; note: nearly all actives have a fitted effect of over 60% in size; note: potency is the fitted concentration of half-maximal effect
Summary of the method: as §1

HEK293 = assay: as above; settings: Five cell lines viability, CellTiter-Glo ATP luminescence, 48-72 h; max response: stronger effect = lower value
Summary of the method: as §1
% is set by controls: 0 for no effect and ±100 for the full control effect.

O=C(O)CNC(=O)c1c(O)c2ccccc2n(Cc2ccccc2)c1=O was tested, and the outcome (HaCat [1]) was “inactive”, the max response (KB-3-1) was 5.38% and 7.42% and the max response (NIH3T3) was -11% and 0.668%. For the same compound, the outcome (HACAT [2]) was “inactive”, the outcome (HEK293T) was “inactive” and the Potency (MCC-13) was “inactive”. For the same compound, the Potency (MCC-26) was “inactive”, the Potency (MKL-1) was “inactive” and the Potency (MKL-2) was “inactive”. The Potency (UISO) was “inactive”, the Potency (WaGa) was “inactive” and the Potency (C33A) was “inactive”.
CC(C)Oc1cccc(NC(=O)c2ccccc2C(F)(F)F)c1 was tested, and the Potency (CRL-7250) was 54500 nM (active), the max response (KB-3-1) was -12.9% and the Potency (MCC-13) was “inactive”. For the same compound, the Potency (MKL-1) was “inactive” and the Potency (WaGa) was 38600 nM (active).
With COc1cc([C@@H]2c3cc4c(cc3[C@@H](O)C3COC(=O)C32)OCO4)cc(OC)c1O (stereo partly specified) the Potency (CRL-7250) was 83.3 nM (active), the max response (HaCat [1]) was 3.35% and the Potency (KB-3-1) was 66.2 nM (active). The Potency (NIH3T3) was 132 nM (active), the Potency (MKL-1) was 2350 nM (active) and the Potency (UISO) was 52.6 nM (active). For the same compound, the Potency (WaGa) was 52.6 nM (active).
In the case of CCCN1CCO[C@@H]2c3cc(O)ccc3OC[C@@H]21, the max response (CRL-7250) is reported as -5.49%, the outcome (KB-3-1) is reported as “inactive” and the Potency (MCC-13) is reported as “inactive”. For the same compound, the Potency (MCC-26) was “inactive”, the Potency (MKL-1) was “inactive” and the Potency (UISO) was “inactive”.
With CC(C)(C)NC[C@H](O)c1ccc(O)cc1Cl the max response (CRL-7250) was -2.25%, the max response (KB-3-1) was 9.37% and the max response (NIH3T3) was -4.5%. For the same compound, the Potency (MCC-13) was “inactive”, the Potency (MCC-26) was “inactive” and the Potency (MKL-1) was “inactive”. The Potency (MKL-2) was “inactive”, the Potency (UISO) was “inactive” and the Potency (WaGa) was “inactive”.
In the case of C[N+](C)(C)CC(=O)O, the max response (HEK293) is reported as -2.82%, the max response (HaCat [1]) is reported as 3.56% and the max response (KB-3-1) is reported as -11.7% and 3.15%.
With CC=C(C)C(=O)O[C@H]1C(C)=C2[C@@H]3OC(=O)[C@@](C)(O)[C@@]3(O)[C@@H](OC(=O)CCC)C[C@](C)(OC(C)=O)[C@@H]2[C@@H]1OC(=O)CCCCCCC the Potency (CRL-7250) was 148 nM (active), the Potency (HaCat [1]) was 8330 nM (active) and the Potency (NIH3T3) was 18.7 nM (active). For the same compound, the Potency (MCC-13) was 1870 nM (active), the Potency (MCC-26) was 1320 nM (active) and the Potency (MKL-1) was 11800 nM (active). For the same compound, the Potency (MKL-2) was 3720 nM (active), the Potency (UISO) was 235 nM (active) and the Potency (WaGa) was 1660 nM (active).
